TDP1 cell noCPT – qHTS for Inhibitors of human tyrosyl-DNA phosphodiesterase 1 (TDP1): qHTS in cells in absence of CPT; DT40 Tdp1-/- hTDP1 cells, no CPT, ATP luminescence, 48 h; Potency, µM (highest dose often 46.2 µM), without a hit: at the highest dose activity change, negative = growth inhibition, most hits filed as inhibitors; actives 15% (n = 420,000); AID 686978, 2013; note: potency is the fitted concentration of half-maximal effect; nearly all actives have a fitted effect of over 55% in size
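Compound effects on proliferation are scored in DT40 Tdp1-/-;hTDP1 cells in the absence of CPT. ATP levels (CellTiter-Glo luminescence) are recorded after a ≥48 hr, 37 °C incubation.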
IL1B secr inh – inflammasome signaling inhibition, IL-1 beta readout; THP-1 LPS/ATP IL-1B secretion, AlphaLISA, 16 h; stronger effect = lower value; activity change, % at 57.5 µM; actives 4.7% (n = 360,000); AID 743279; in the data active = activity change below about -50%; inconclusive = mostly about -30% to -49%
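Secreted IL-1B measured by AlphaLISA bead assay after 16 h compound exposure of THP-1 cells; compounds (final up to 57.5 uM) added 1 h before LPS (250 ng/mL) and ATP (1.25 mM) stimulation; lower signal means less secretion.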
DT40 TDP1 CPT – growth inhibition of DT40 Tdp1-/-;hTDP1 cells with camptothecin (screen for TDP1 inhibitors); chicken DT40 Tdp1-/-;hTDP1 cells + 20 nM CPT, ATP luminescence, 48 h; Potency, µM (highest dose often 46.2 µM), without a hit: at the highest dose activity change, negative = growth inhibition, most hits filed as inhibitors; actives 12% (n = 420,000); note: potency is the fitted concentration of half-maximal effect; nearly all actives have a fitted effect of over 55% in size
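Chicken DT40 Tdp1-/- cells complemented with human TDP1, 400 cells/well, exposed to compounds plus 20 nM camptothecin for at least 48 h at 37 C; viability read as ATP content by CellTiter-Glo luminescence.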
HT1080 IDH1KD tx – HT-1080 IDH1 knockdown cell toxicity (counter line); HT-1080 IDH1 knockdown viability, ATP luminescence, 48 h; AID 686971; actives 2% (n = 360,000); Potency, µM (doses to about 46.1 µM), for inactives: at the highest dose activity, negative = toxicity, hits mostly cytotoxic;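 note: potency is the fitted concentration of half-maximal effect; 0% = DMSO wells and -100% = cell-free medium wells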
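After a 2 h attachment period, IDH1KD HT-1080 cells took pin-transferred compound for 48 h at 37 °C; ATP-based luminescence after 10 min room-temperature reagent incubation reported viability.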
HT1080-NT tox – kills 2HG-producing HT-1080-NT fibrosarcoma cells | Potency, µM (top dose mostly 46.1 µM), for inactives: top-dose activity, negative = less viability, usual class: cytotoxic | HT-1080-NT fibrosarcoma viability, CellTiter-Glo ATP luminescence, 48 h | actives 1.6% (n = 360,000);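 note: NT is the 2HG producing partner of a matched IDH1 knockdown line; potency is the fitted concentration of half-maximal effect; 0% = DMSO-treated cells and -100% = media-only wells without cells; nearly all actives have a fitted effect of over 55% in size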
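HT-1080-NT; 750 cells/well; 5% FBS RPMI; 48 h compound, 37 degrees C; CellTiter-Glo luminescence; curve fitting and curve-class assignment.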
The depositor's hits bear a star; ? = inconclusive; · = no result shown; [ ] = dose if it differs, or a comment. Most compounds without a hit are left out; they make up all but 19% or so of the library. Unless noted, calls come from the whole dose curve; as a rule, active = well fitted curve in the direction sought with a large enough effect; inconclusive = small, poorly fitted or top-dose-only effect, or another doubt; inactive = no such curve, though single readings can be large; an effect the other way counts as inactive or inconclusive. Unless noted, % is set by controls: 0 for no effect and ±100 for the full control effect.

SMILES | TDP1 cell noCPT | IL1B secr inh | DT40 TDP1 CPT | HT1080 IDH1KD tx | HT1080-NT tox
OC[C@@H]1CN(Cc2ccc3c(c2)OCO3)C[C@H](n2cnc3c(NC4CC4)ncnc32)O1 | 21µM* | -21 | ? | 10% | 17%
O=C(NC1CC1)c1c(O)c2ccccc2[nH]c1=O | -14% | -61* | ? | -2% | -3%
CCCCNS(=O)(=O)c1ccc(C)c(-c2nnc3c4ccccc4c(C)nn23)c1 | 16µM* | · | ? | · | ·
CC(C)c1ccc(N(CC(=O)NCCSC(C)(C)C)S(C)(=O)=O)cc1 | -15% | -6 | ? | 2% | -2%
Cc1ccc(C)c(NC(=O)Cn2c(=O)n(-c3ccccc3C)c(=O)c3c2c2cc(C)ccc2n3C)c1 | -10% | · | ? | · | ·
COc1ccccc1NC(=O)c1ccc(-c2ccc(Br)cc2)o1 | 5.8µM* | 23 | 7.3µM* | 18µM* | ?
Cc1nc2cnc(N3CCN(C)CC3)nc2n(Cc2ccc(F)cc2)c1=O | -23% | · | -3% | · | ·
CN(C1=NS(=O)(=O)N=C(N(C)c2ccccc2)O1)c1ccccc1 | ? | -102* | ? | ? | ?
CN(CCc1cnn(C)c1)Cc1cn[nH]c1-c1ccc(-c2ccccc2)cc1 | ? | -25 | -19% | -10% | -5%
Cc1ccc(-n2nc(C)c3c(C)c(CCC(=O)NCc4ccccc4Cl)c(C)nc32)cc1 | ? | · | 16µM* | · | ·
COc1ccc(CNC(=O)C(=O)c2cn(CC(=O)N3CCCC3)c3ccccc23)cc1 | -9% | 0 | -5% | -15% | -3%
COc1ccc(-c2noc(C3CCCN(C(=O)c4ccccc4OC)C3)n2)cc1 (configuration not stated) | 15µM* | -25 | ? | -9% | -5%
CCn1nc(C)c(CCN(C)C(=O)Nc2cc(Cl)c(OC)cc2OC)c1C | ? | · | -11% | · | ·
CC(C)(C)OC(=O)N[C@@H](C(=O)OC(C)(C)C)c1ccc2ccccc2c1 | 23µM* | 15 | ? | 6% | 7%
Oc1oc(-c2ccccc2)nc1C=Nc1cccc2ccccc12 | 16µM* | 13 | ? | -16% | ?
C[C@H]1CC[C@@H]2N(C1)C[C@H]1[C@@H]3C[C@H]4[C@@H](C/C(=N\O)[C@H]5C[C@@H](O)CC[C@@]54C)[C@@H]3CC[C@H]1[C@]2(C)O | -3%[9.04 µM] | · | 10%[9.04 µM] | · | ·
O=C(CN(Cc1ccccc1)S(=O)(=O)c1ccccc1)N/N=C/c1ccccc1[N+](=O)[O-] | 21µM* | ? | ? | -29% | ?
Cc1nc2nc(SCC(=O)NCCc3ccc(Cl)cc3)nn2c(C)c1Cc1c(F)cccc1Cl | -24% | · | -7% | · | ·
CCc1nn(CCCC(=O)NCc2cc(Br)ccc2OC)c(=O)c2cc3occc3n12 | ? | -56* | ? | 15% | 9%
COc1ccc(NC(=O)CCS(=O)(=O)c2ccc3c(c2)CCN3C(C)=O)cc1 | 0% | 0 | -1% | 2% | 0%
COc1cc(OC)cc(C2=Cc3ccc(OC)cc3C(CC(C)=O)N2c2ccc(C#CC3(N)CCCCC3)cc2)c1 (configuration not stated) | 26µM* | -22 | 5.2µM* | 26µM* | 16µM*
CN(C)c1nc2cc3c(cc2cc1CN(CC1CCCO1)C(=O)/C=C/c1cccs1)OCO3 (configuration not stated) | -7% | · | 3% | · | ·
N#Cc1cc2ccncc2c2ccccc12 | 8.2µM* | -26 | ? | -11% | -4%
O=S1(=O)CC(N2CCN(CCO)CC2)CN1C1CCCCC1 (configuration not stated) | 8% | 0 | -2% | 26% | 29%
Cc1cc(C(=O)NC2CCCc3c2cnn3-c2cccc(C)c2C)no1 (configuration not stated) | 16µM* | -3 | 21µM* | ? | -25%
SMILES | TDP1 cell noCPT | IL1B secr inh | DT40 TDP1 CPT | HT1080 IDH1KD tx | HT1080-NT tox
Cc1cc(N)n2nc(C)c(-c3ccc(Cl)cc3)c2n1 | ? | -1 | ? | ? | ?
OCc1nc2c(ccc3ccccc32)[nH]1 | 6% | 47 | -14% | 3% | 6%
O=C(CSc1ncn(-c2ccccc2)n1)Nc1nc2c(s1)CCCC2 | ? | 7 | ? | -10% | 1%
Cc1ccc(NC(=O)COC(=O)CCn2c(C)csc2=O)c([N+](=O)[O-])c1 | -1% | -11 | 7% | 17% | 11%
CCCCCCCCN1C(=O)[C@H](CC(=O)N2CCOCC2)C[C@@]2(C(=O)OC)CCCCC=C12 | 15µM* | 0 | 18µM* | -3% | -17%
Cc1nnc(SCc2cccs2)[nH]c1=O | -6% | 19 | -2% | 7% | 11%
CCc1c(C)nc2cc(-c3ccc(OC)c(OC)c3)nn2c1NCC1CC1 | 16µM* | -94* | 13µM* | -15% | -10%
COCCCNC(=O)c1ccc(Cn2c(SCc3ccc(F)cc3)nc3cccnc32)cc1 | 15µM* | · | ? | · | ·
OCCNc1nc(-c2ccccc2)nc2ccccc12 | -21% | ? | 15% | -13% | 3%
COCCCNC(=O)CCn1c(=O)c2ccccc2n(CC(=O)Nc2c(C)cc(C)cc2C)c1=O | -11% | · | -9% | · | ·
O=C(c1cnc(N2CCCCC2)c2ccccc12)N1CCN(c2ccc(Cl)cc2)CC1 | 23µM* | · | 15µM* | · | ·
FC(F)(F)c1nc2ccccc2n2c(-c3c(Cl)cccc3Cl)nnc12 | 21µM* | 18 | 26µM* | -5% | -9%
Cc1nc(-c2ccccc2)cc(N2CCCC2)n1 | -15% | 0 | 0% | 3% | 10%
CCCCN(Cc1ccc(C(=O)N[C@H](C(=O)O)C(C)C)cc1)C(=O)C(c1ccccc1)c1ccccc1 | -15% | 10 | -11% | -6% | -4%
COc1ccc(-c2noc(C3CCCN(C(=O)c4ccccc4C)C3)n2)cc1 (configuration not stated) | 12µM* | ? | 16µM* | -18% | -14%
O=C(/C=C/c1c(F)cccc1Cl)c1ccc(O)cc1 | 23µM* | ? | ? | ? | ?
O=C(c1cccs1)N1CCN(Cc2nc(-c3ccccc3)no2)CC1 | ? | 26 | ? | -12% | -10%
Cc1ccc(S(=O)(=O)NCCc2nnc3ccc(SCc4cccc(F)c4)nn23)cc1 | 23µM* | · | 15µM* | · | ·
COc1ccc(C(=O)NCCNc2ccccc2[N+](=O)[O-])cc1 | -22% | ? | ? | -7% | 3%
O=C(Nc1cccc(Nc2ccccc2)c1)c1cnn2c1NC(=C1CC1)C=C2C(F)F | 14µM* | · | 4.5µM* | · | ·
CCOc1ccc(NC(=O)Cn2cc(C(=O)c3ccc(C)c(C)c3)c(=O)c3cc(F)ccc32)cc1 | ? | · | -18% | · | ·
COc1ccc(NC(=O)CSc2n[nH]c(=O)n2C2CC2)cc1OC | -1% | 22 | 8% | 0% | -1%
